Screening results deposited in PubChem by National Center for Advancing Translational Sciences (NCATS).
Most compounds without a hit are left out; they make up all but 2.4% or so of the library.
Rango complex inh: inhibitors of Rango-importin beta complex formation | Potency, µM (highest dose often 92.2 µM) | AID 540263 | Rango CFP/YFP FRET sensor + importin beta, 45 min | actives 0.031% (n = 340,000) | Q14974; calls by dose curve; note: nearly all actives have a fitted effect of over 15% in size
Target sequence (Q14974 whole entry, looked up): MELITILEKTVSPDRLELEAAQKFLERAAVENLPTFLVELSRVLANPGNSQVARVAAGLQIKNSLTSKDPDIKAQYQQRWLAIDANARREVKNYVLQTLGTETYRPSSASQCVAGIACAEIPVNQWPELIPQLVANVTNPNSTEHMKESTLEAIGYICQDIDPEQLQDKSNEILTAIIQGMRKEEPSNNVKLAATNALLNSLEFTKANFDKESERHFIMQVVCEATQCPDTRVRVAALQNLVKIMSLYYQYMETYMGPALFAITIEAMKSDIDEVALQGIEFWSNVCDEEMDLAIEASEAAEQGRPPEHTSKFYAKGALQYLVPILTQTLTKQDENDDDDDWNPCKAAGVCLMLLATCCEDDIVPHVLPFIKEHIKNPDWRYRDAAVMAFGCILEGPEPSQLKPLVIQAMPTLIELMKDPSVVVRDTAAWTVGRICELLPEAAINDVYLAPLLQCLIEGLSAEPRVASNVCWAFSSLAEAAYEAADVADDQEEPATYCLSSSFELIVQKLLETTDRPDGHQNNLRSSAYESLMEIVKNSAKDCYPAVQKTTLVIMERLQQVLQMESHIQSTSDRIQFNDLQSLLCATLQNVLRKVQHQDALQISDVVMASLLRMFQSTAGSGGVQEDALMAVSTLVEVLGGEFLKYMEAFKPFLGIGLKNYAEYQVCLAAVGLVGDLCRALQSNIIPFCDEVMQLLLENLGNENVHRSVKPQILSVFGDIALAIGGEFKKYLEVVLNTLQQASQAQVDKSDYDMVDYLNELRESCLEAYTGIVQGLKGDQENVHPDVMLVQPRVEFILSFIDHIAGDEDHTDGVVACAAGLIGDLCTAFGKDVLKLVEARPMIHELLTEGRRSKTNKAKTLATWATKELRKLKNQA
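Inhibition scored from the CFP 486 nm/YFP 530 nm FRET ratio 45 min after adding 0.125 microM importin beta to 50 nM Rango biosensor preincubated 5 min with compound (room temperature, PBS with DTT, Tween-20, BSA). No-importin wells as positive control.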
PKM2 activator: increases activity of human pyruvate kinase M2 | P14618 | purified PKM2, Kinase-Glo ATP luminescence, activation; response scale: 0% is enzyme alone, no compound | Potency, µM (doses to about 57.5 µM), usual class: activators | actives 0.34% (n = 260,000); note: nearly all actives have a fitted effect of over 55% in size
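hPK-M2, >95% pure; 0.1 mM ADP / 0.5 mM PEP final; imidazole pH7.2 buffer w/ 7 mM MgCl2, 50 mM KCl; 1 h RT; Kinase-Glo lum. Intermediate enzyme activity for dual inhibitor/activator qHTS.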
PGK inhibitor: inhibitors of T. brucei phosphoglycerate kinase | P07378 | PGK/GAPDH coupled, Kinase-Glo luminescence, 60 min | Potency, µM (series often up to 57.5 µM), actives largely listed as inhibitors | actives 0.043% (n = 380,000) | AID 602233; note: nearly all actives have a fitted effect of over 60% in size
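Luminescent ATP detection (Kinase-Glo Plus) follows a 60-minute room-temperature incubation, with wells lacking PGK as controls. Buffer: 100 mM TEA (pH 7.6), 5 mM MgCl2, 0.01% Tween-20. Coupling enzyme GAPDH (100 nM final) supplies unstable 1,3-BPG in-well.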
ELG1 repair inh: ELG1-dependent DNA repair inhibition. Potency, µM (top dose mostly 46.1 µM), usual class: inhibitors. AID 504467. HEK293T ELG1-luciferase reporter, luminescence, 16 h; DNA damage induced by 5-fluorouridine. actives 2.3% (n = 330,000); note: nearly all actives have a fitted effect of over 55% in size
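Cells (2,000 per well) received 5-fluorouridine plus test compound or DMSO and were incubated 16 hr at 37 °C, 5% CO2. Luciferase activity was read by luminescence 30 min after ONE-Glo addition; signal suppression marked inhibition of damage-induced ELG1 function.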
Rango dissoc inh: inhibition of RanGTP-driven Rango-importin beta dissociation; O95149+P62826; Biochemical FRET Rango-importin beta, RanGTP-induced dissociation; Potency, µM (titrated, usually from 46.1 µM); actives 0.071% (n = 340,000); AID 540253; calls by dose curve; note: nearly all actives have a fitted effect of over 45% in size
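FRET read at 45 min, room temperature: inhibitors block the CFP/YFP signal rise when RanGTP (0.6 uM Ran, 2 mM GTP, 0.2 uM RCC1) frees Rango (0.1 uM) from importin beta (0.25 uM). Pre-read after 5 min compound exposure flags interference.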
Tb PFK inh-1: inhibitors of T. brucei phosphofructokinase | AID 485367 | T. brucei PFK, ADP-Glo luminescence | Potency, µM (titrated, usually from 57.5 µM), most hits filed as inhibitors | actives 0.17% (n = 330,000) | O15648; note: nearly all actives have a fitted effect of over 60% in size
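ADP-Glo luminescence quantified ADP after 45 min at room temperature, with 1.25 nM T. brucei PFK, 0.1 mM ATP and 0.5 mM fructose-6-phosphate in pH 8.0 TEA buffer. qHTS titrations up to 57 µM; curves classified by quality.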
Tb PFK KinaseGlo: Tb phosphofructokinase inhibition, orthogonal luminescence | Tb PFK enzyme, ATP depletion, Kinase-Glo Plus luminescence | actives 47% (n = 1,100) | shares compounds with Tb PFK inh-1 | Potency, µM (highest dose often 57.5 µM); calls by dose curve; note: nearly all actives have a fitted effect of over 60% in size
Tb PFK inh-2: validation of T. brucei phosphofructokinase inhibitors | purified T. brucei PFK, ADP-Glo luminescence, 45 min | shares compounds with Tb PFK inh-1 | Potency, µM (top dose mostly 57.5 µM), actives largely listed as inhibitors | actives 41% (n = 1,100); note: nearly all actives have a fitted effect of over 60% in size
A number is an active result; - = inactive; ? = inconclusive; . = no result shown; [ ] = dose if it differs, or a comment. Unless noted, calls come from the whole dose curve; as a rule, active = well fitted curve in the direction sought with a large enough effect; inconclusive = small, poorly fitted or top-dose-only effect, or another doubt; inactive = no such curve, though single readings can be large; an effect the other way counts as inactive or inconclusive.

SMILES | Rango complex inh | PKM2 activator | PGK inhibitor | ELG1 repair inh | Rango dissoc inh | Tb PFK inh-1 | Tb PFK KinaseGlo | Tb PFK inh-2
Cc1c(-c2ccc(Cl)cc2)oc(=O)c2c(N)n(-c3ccccc3)nc12 | - | - | - | ? | - | ? | ? | ?
CC(C)N(CCc1ccncc1)C(=O)Nc1ccc(Cl)c(Cl)c1 | - | - | - | - | - | ? | - | -
CNC(=O)[C@H]1C[C@@H]1[C@H](NP(=O)(c1ccccc1)c1ccccc1)c1ccccc1 | . | - | . | . | . | . | . | .
CC1([N+](=O)[O-])COP(=O)(NCc2cccnc2)OC1 (stereo not drawn) | - | . | - | . | - | . | . | .
O=C1OC(=O)C2C1[C@@H]1CC[C@H]2O1 (stereo partly drawn) | - | - | - | ? | - | - | . | .
Cc1ccc(N(C)C(=O)Oc2cccc3cccnc23)cc1 | - | - | - | - | - | - | . | .
CCOP(=O)(c1ccccc1)C(O)c1ccc([N+](=O)[O-])cc1 (stereo not drawn) | - | - | - | ? | - | - | . | .
O=C(Cc1ccc(Cl)c(Cl)c1)NNC(=S)NCC1CCCO1 (stereo not drawn) | - | . | - | - | - | ? | 21.3µM | ?
O=C1C2CCCN2C(c2cccs2)N1c1ccc(Cl)cc1 (stereo not drawn) | - | - | - | ? | - | - | . | .
O=C(COc1ccc(F)cc1Cl)Nc1ccc(S(=O)(=O)Nc2nccs2)cc1 | - | . | - | ? | - | 1.2µM | 0.95µM | 1.1µM
Cc1ccccc1-n1sc2cc(F)ccc2c1=O | - | - | - | ? | - | 2.69µM | ? | 10.7µM
C=CCSc1nc2sc3c(c2c(=O)n1CC)CCc1ccccc1-3 | - | - | - | - | - | 13µM | 6.7µM | 11µM
COC(=O)C1=C(c2ccc(Cl)c(C(F)(F)F)c2)C[C@@H]2CC[C@H]1N2C(=O)NCc1cc(C)oc1C(F)(F)F | - | . | - | - | - | - | . | .
COc1ccc2[nH]c3c(=O)n(CCCCC(=O)NCCN4CCCC4)c(=S)[nH]c3c2c1 | - | - | - | - | - | ? | ? | ?
O=C1NCCOC(=O)[C@H](Cc2ccc(F)cc2)CC/C=C/C[C@H]1CC(=O)N(CCO)Cc1ccccc1 | - | . | - | ? | - | - | . | .
CC(=O)c1c(C)nc(-c2ccc(Cl)cc2)nc1N | - | - | - | ? | - | ? | ? | ?
O=C1OC(c2cccs2)=N/C1=C/c1ccc(-c2cccc(C(=O)O)c2)o1 | - | - | - | ? | - | ? | ? | ?
O=c1c2ccccc2nc(Cc2ccccc2)n1-c1ccccc1 | - | - | - | ? | - | - | . | .
Cc1ccc(CN2C(=O)N/C(=C\c3cccn3-c3cccc(C(=O)O)c3)C2=O)cc1 | - | ? | ? | - | - | ? | ? | ?
CC(C)(CS(=O)(=O)[O-])NC(=O)CC[N+](C)(C)CCO | - | - | 2.24µM | - | - | 0.675µM | 0.239µM | 0.426µM
Cc1ccc(-c2c(C(=O)O)c(C(=O)O)c3n2CSC3)cc1 | ? | . | . | - | - | - | . | .
COc1ccc(OCC(=O)N2CCN(Cc3cc(=O)n4nc(-c5ccc(OC)cc5)sc4n3)CC2)cc1 | . | . | - | . | . | . | . | .
COc1cccc(-n2c(CNC(=O)OC(C)(C)C)n[nH]c2=S)c1 | ? | - | - | - | - | - | . | .
CCOc1ccc(CN(CCc2ccc3c(c2)OCO3)Cc2ccc(OC)c(Br)c2)cc1 | . | . | - | . | . | . | . | .
Cc1ccc(N2C(=O)NC(=O)/C(=C\c3cccn3C(C)(C)C)C2=O)cc1 | ? | - | . | - | - | - | . | .
SMILES | Rango complex inh | PKM2 activator | PGK inhibitor | ELG1 repair inh | Rango dissoc inh | Tb PFK inh-1 | Tb PFK KinaseGlo | Tb PFK inh-2
CCOc1ccc2nc(N(CCN(CC)CC)C(=O)c3ccc([N+](=O)[O-])cc3)sc2c1 | - | - | - | - | - | - | . | .
Cc1nc(SCc2ccc(O)c([N+](=O)[O-])c2)c([N+](=O)[O-])[nH]1 | - | - | - | - | - | ? | - | -
N#Cc1cccc(NC(=O)COC(=O)c2cccc(N3C(=O)c4ccccc4C3=O)c2)c1 | - | - | - | - | - | ? | ? | ?
Cc1nc2ccc(Cl)cc2c(-c2ccccc2)c1C(=O)O | - | - | - | - | - | - | . | .
c1coc(CN2Cc3ccccc3-n3nncc3C2)c1 | . | . | - | . | . | . | . | .
CSc1nc(=S)c2[nH]c(=S)[nH]c2[nH]1 | - | - | - | - | - | ? | 5.4µM | 19µM
CSS(=O)(=O)c1cccc2cccnc12 | - | - | - | ? | - | 16.9µM | 21.3µM | 30.1µM
COc1ccc(/C=N/NC(=O)Cc2ccc(Cl)cc2)cc1OC | - | - | - | - | - | ? | ? | ?
CCN(CC)S(=O)(=O)c1cc([N+](=O)[O-])ccc1NNC(=O)Nc1ccc(Cl)c(Cl)c1 | - | - | - | - | - | ? | - | -
O=C(Nc1ccc(Cl)cc1)Nc1ccc(Cl)c(Cl)c1 | - | . | - | ? | - | - | . | .
O=C(Cc1ccc(S(=O)(=O)N2CCCC2)s1)N1CCN(c2ccc(F)cc2)CC1 | - | - | - | ? | - | - | . | .
O=[N+]([O-])c1ccc(N2CC2)c([N+](=O)[O-])c1 | - | . | - | . | - | . | . | .
O=C(O)C1C2CCC(O2)C1C(=O)Nc1ccc(F)c(F)c1 (stereo not drawn) | - | - | - | - | - | - | . | .
S=C(NCc1ccccc1)N1CCN(c2cccc(Cl)c2)CC1 | - | - | - | ? | - | 26.9µM | 23.9µM | 26.9µM
O=C(O)C1C2C=CC(C2)C1C(=O)Nc1ccc(Cl)c(Cl)c1 (stereo not drawn) | - | -[11.5 µM] | - | - | - | 21.3µM | - | -
CC(C)C12CN3CCN(CC(C3)/C1=N\O)C2 | - | - | - | - | - | - | . | .
O=C(Nc1ccc2c(c1)OCO2)c1cccn(Cc2ccc(F)cc2)c1=O | . | . | - | . | . | . | . | .
Cc1oc2cc3oc(=O)c(CCC(=O)N4CCCCC4)c(C)c3cc2c1C | . | . | - | . | . | . | . | .
O=C(CSc1ccncc1)Nc1ccc(S(=O)(=O)Nc2nccs2)cc1 | - | - | - | - | - | 19µM | 13µM | 27µM
O=C(Cc1ccc(Cl)cc1)N/N=C/c1cccc(O)c1 | - | - | - | - | - | 9.5µM | 11µM | 12µM
Cc1ccc2scc(N3CCN(C)CC3)c(=O)c2c1 | . | . | - | . | . | . | . | .
